Source: PubChem (National Center for Advancing Translational Sciences (NCATS))
G9a inh – inhibitors of human histone lysine methyltransferase G9a; Q96KQ7; G9a H3K9 monomethylation, AlphaScreen, 2 h; Potency, µM (highest dose often 102 µM), for the others: top-dose activity, negative = inhibition, usual class: inhibitors; 350,000 tested, 8.8% active; further: on the % scale 0 is the no-effect control and ±100 the full control effect; nearly all actives have a fitted effect of over 75% in size
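Readings reflect AlphaScreen signal from monomethyl-H3K9 antibody detection. HMT at 20 nM; substrate b-H3K9 500 nM; cofactor SAM 20 uM; 2 h RT reaction; compounds tested as titrations in qHTS with 15 min preincubation.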
L3MBTL1 block – inhibitors of human L3MBTL1; 230,000 tested, 0.66% active; Potency, µM (titrated, usually from 57.1 µM), inactives show top-dose activity, negative = inhibition, actives largely listed as inhibitors; AlphaScreen L3MBTL1–H3K9me1 peptide binding; Q9Y468; further: on the % scale 0 is the no-effect control and ±100 the full control effect; nearly all actives have a fitted effect of over 60% in size
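AlphaScreen proximity signal between nickel-chelate acceptor and streptavidin donor beads (final 10 ug/mL) reports binding of 50 nM L3MBTL1 to 75 nM biotin-H3 K9me1 peptide; complex incubated with compounds 30 min at room temperature; cefsulodin titration as control.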
Sfp inh – blocks B. subtilis Sfp PPTase activity; Q9F4F7; Biochemical Sfp PPTase activity, qHTS; Potency, µM, without a hit: largest response in the series, negative = inhibition, hits mostly inhibitors; 310,000 tested, 3.5% active;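 further: the enzyme is Sfp with the accession as filed and its product quenches rhodamine fluorescence; 0% = enzyme reaction without inhibitor and -100% = no enzyme wells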
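Step 1, compound plus 15 nM Sfp-PPTase, 15 min, room temperature. Step 2, add rhodamine-CoA (5 uM) and BHQ-2-YbbR (12.5 uM). Step 3, read 525/598 nm fluorescence at 0 and 30 min.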
BAZ2B inh – blocks human BAZ2B; 360,000 tested, 4.4% active; AID 504333; AlphaScreen BAZ2B-H3K14Ac peptide displacement; Potency, µM (top dose mostly 114 µM), for inactives: at the top dose activity change, negative = inhibition, hits mostly inhibitors; Q9UIF8; further: on the % scale 0 is the no-effect control and ±100 the full control effect; nearly all actives have a fitted effect of over 60% in size
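Protein-peptide AlphaScreen: BAZ2B 50 nM, b-H3K14Ac 50 nM, 1x PBS pH 7.4 + 0.01% Tween-20. Preincubation 30 min RT; cpd 30 min RT (top 110 uM); beads 20 min RT, light-protected.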
HP1b chromo inh – HP1-beta chromodomain-methylated histone interaction inhibition | P83916 | AlphaScreen HP1-beta / biotin-H3K9me3 peptide binding | Potency, µM (series often up to 114 µM), for inactives: at the top dose activity change, negative = inhibition, hits mostly inhibitors | 390,000 tested, 0.56% active | AID 540317; further: nearly all actives have a fitted effect of over 70% in size
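Compound inhibition of the preformed complex between 50 nM HP1-beta and 50 nM biotinylated H3K9me3 peptide was read by AlphaScreen. Buffer was PBS pH 7.4 with 0.01% Tween-20. Incubations ran 30 min at room temperature, with 10 ug/mL donor/acceptor beads.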
JMJD2A Tudor – inhibitors of human JMJD2A Tudor domain | 390,000 tested, 4.4% active | AlphaScreen JMJD2A-Tudor / H3K4me3 peptide binding | Potency, µM (series often up to 114 µM), without a hit: at the top dose activity change, negative = inhibition, actives largely listed as inhibitors; further: on the % scale 0 is the no-effect control and ±100 the full control effect; nearly all actives have a fitted effect of over 50% in size
An asterisk follows results filed as active; [ ] = remark or other dose. An excerpt weighted towards active compounds, which were near 12% of everything screened. The call rests on the fitted dose curve; in most records, active means well fitted curve in the direction sought with a large enough effect; inconclusive means small, poorly fitted or top-dose-only effect, or another doubt; inactive means no such curve, though single readings can be large; an effect the other way counts as inactive or inconclusive. Potency means the concentration at half of the fitted maximal effect.

`CC(C)c1ccc(S(=O)(=O)c2cn(Cc3ccc(F)cc3)c3cc4c(cc3c2=O)OCO4)cc1` gave G9a inh -10%[59 µM], L3MBTL1 block 3%, Sfp inh 7% and BAZ2B inh 7%.
CCOc1ccccc1N=Nc1c(C)[nH]n(-c2ccccc2)c1=O was read as L3MBTL1 block 3%, Sfp inh -3%, BAZ2B inh inconclusive, HP1b chromo inh inconclusive and JMJD2A Tudor 45µM*.
`COCCNC(=O)C1Nc2ccc(C(F)(F)F)cc2C2C=CCC12` (stereo not drawn) gave HP1b chromo inh 10% and JMJD2A Tudor -30%.
`Cc1ccc(S(=O)(=O)N2CCCC(C)C2)cc1` (stereo not drawn) gave G9a inh 69%, L3MBTL1 block 0%, Sfp inh 15%, BAZ2B inh 4%, HP1b chromo inh 58% and JMJD2A Tudor 24%.
Screening O=C(Nc1ccccc1[N+](=O)[O-])c1cccnc1Cl returned G9a inh 24%[59 µM], L3MBTL1 block -11%, Sfp inh 6%, BAZ2B inh 6%, HP1b chromo inh 22% and JMJD2A Tudor -18%.
For COc1ccc(OC)c(NC2c3ccccc3C(=O)N2Cc2ccc3c(c2)OCO3)c1 (stereo not drawn) the results were G9a inh 32µM*, Sfp inh 7%, BAZ2B inh 35µM*, HP1b chromo inh inconclusive and JMJD2A Tudor 45µM*.
`O=C(CN1CCNCC1)NC1CCCCC1` gave G9a inh -6%[12.7 µM] and Sfp inh 10%.
`CCOCCCNC(=S)N1CCN(CC)CC1` gave G9a inh 22µM*, L3MBTL1 block 1%, Sfp inh -2%, BAZ2B inh 50µM*, HP1b chromo inh inconclusive and JMJD2A Tudor 25µM*.
`CC(C(=O)Nc1ccc(O)cc1C(=O)O)N1C(=O)/C(=C\c2cccs2)SC1=S` (stereo not drawn) gave G9a inh 7.9µM*, Sfp inh 22µM*, BAZ2B inh 50µM*, HP1b chromo inh inconclusive and JMJD2A Tudor 45µM*.
`CCCCC(=O)NC(c1ccccc1)c1ccc2cccnc2c1O` (stereo not drawn) gave G9a inh 23%, L3MBTL1 block -28%, Sfp inh 19%, BAZ2B inh 40µM*, HP1b chromo inh 56% and JMJD2A Tudor -22%.
`COC(=O)c1ccc2[nH]ccc2c1` gave G9a inh 6%, L3MBTL1 block 5%, Sfp inh 14%, BAZ2B inh -6%, HP1b chromo inh 26% and JMJD2A Tudor -1%.
`CC1Cc2ccccc2N1S(=O)(=O)c1nnc(NC(=O)c2ccccc2Br)s1` (stereo not drawn) gave G9a inh -33%[59 µM], BAZ2B inh -30%, HP1b chromo inh 26% and JMJD2A Tudor -34%.
Cc1[nH]n2c(=O)cc(-c3ccc([N+](=O)[O-])cc3)nc2c1-c1ccccc1 was read as HP1b chromo inh -57% and JMJD2A Tudor 50µM*.
Screening O=C1[C@H](Cc2ccccc2)NCC=CC[C@@H](c2ccc(Cl)cc2)N1Cc1ccccc1 returned HP1b chromo inh 11% and JMJD2A Tudor -31%.
CC(=O)Nc1ccc(N(C(=O)CNC(=O)c2cccs2)C(C(=O)NCC2CCCO2)c2ccccc2)cc1 (stereo not drawn) was read as G9a inh 5%, Sfp inh 21%, BAZ2B inh 7%, HP1b chromo inh 16% and JMJD2A Tudor -15%.
Screening CCCCCNCc1cccn1C returned G9a inh 8%[59 µM], Sfp inh 10%, BAZ2B inh -37%, HP1b chromo inh 6% and JMJD2A Tudor -30%.
`Cc1cccc(N2CCN(C(=O)c3cn(C)c4ccc(S(=O)(=O)N(C)C)cc4c3=O)CC2C)c1` (stereo not drawn) gave G9a inh 1%[59 µM], HP1b chromo inh 36% and JMJD2A Tudor -20%.
`CC1(C)Cc2c(C#N)c(NCCc3ccccc3)nc(-c3ccco3)c2CO1` gave G9a inh -25%, L3MBTL1 block 4%, Sfp inh 50µM*, BAZ2B inh 0%, HP1b chromo inh 3% and JMJD2A Tudor 37%.
For COc1ccc(CN(Cc2cccnc2)S(=O)(=O)c2ccc(-n3cnnn3)c(C)c2)cc1OC the results were G9a inh 16µM*, L3MBTL1 block -4%, Sfp inh -9%, BAZ2B inh -37%, HP1b chromo inh 10% and JMJD2A Tudor -24%.
For COc1ccc(Cl)cc1NC(=O)C(C)n1nnc2sc3c(c2c1=O)CCCC3 (stereo not drawn) the results were G9a inh 14µM*, BAZ2B inh -19%, HP1b chromo inh 9% and JMJD2A Tudor -33%.
`CCOc1ccc(-c2nc(C#N)c(N3CCN(Cc4ccccc4)CC3)o2)cc1` gave G9a inh 10µM*, Sfp inh -7%, BAZ2B inh inconclusive, HP1b chromo inh inconclusive and JMJD2A Tudor inconclusive.
For CC1(C)Cc2c(C#N)c(NCC3CCCO3)nc(-c3ccco3)c2CO1 (stereo not drawn) the results were G9a inh 10µM*, L3MBTL1 block 22%[11.4 µM], Sfp inh 7.9µM*, BAZ2B inh 11%, HP1b chromo inh 96% and JMJD2A Tudor 41%.
O=S(=O)(c1cccc2ccccc12)N1CCN(c2ccc(Cl)c(Cl)c2)CC1 was read as G9a inh 16%[59 µM], BAZ2B inh -10%, HP1b chromo inh 40% and JMJD2A Tudor 9%.
Screening Cc1nc(-c2ccc(S(=O)(=O)NCc3ccc(OC(C)C)cc3)cc2)co1 returned G9a inh 3%[59 µM], BAZ2B inh 1%, HP1b chromo inh 19%[57 µM] and JMJD2A Tudor -13%.
Cc1nn(-c2ccccn2)c2c1C(c1c(F)cccc1Cl)C1=C(N2)c2ccccc2C1=O (stereo not drawn) was read as G9a inh inconclusive, L3MBTL1 block -13%, Sfp inh -27% and BAZ2B inh 8.9µM*.
Cc1ccc(C)c(CN2CCSCC2)c1 was read as L3MBTL1 block 4%, Sfp inh -16%, BAZ2B inh inconclusive, HP1b chromo inh -5% and JMJD2A Tudor 7.1µM*.
`O=C(COC(=O)c1ccc(S(=O)(=O)N2CCCCCC2)cc1)NCc1ccc(F)cc1` gave G9a inh -26%, L3MBTL1 block -4%, BAZ2B inh 11%, HP1b chromo inh 5% and JMJD2A Tudor -14%.
